This passage reports binding signal results from paper PMC12136788.

T1: UNK ZnF1-3 (human, UniProt Q9C0B0 31-174)
T1 sequence: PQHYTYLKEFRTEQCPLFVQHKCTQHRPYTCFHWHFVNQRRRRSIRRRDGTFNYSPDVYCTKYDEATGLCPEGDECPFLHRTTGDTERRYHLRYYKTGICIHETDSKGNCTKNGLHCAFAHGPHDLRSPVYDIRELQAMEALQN

B1: chr7:54823571:54823572:-_ENSG00000132432_ENST00000352861|hu_mus|hu_hu_hu_mus_False|98_98 (ssRNA)
RNA: GGGAGUUCUACAGUCCGACGAUCUCCCAUGAUAGCAAAUCCUAUUGCUGUAGCCAUGGCAAUCUUCUGGAAUUCUUUUCUGUCGGGUUUGGUGCAUCUUUUAACCAGCCGAAUUGAGUCCUUUACAAACUGCCGGCUGGGCUCCAACAGAGGAUUGAGCAUCA
B2: 80410323_80421071_410_CDS_ENSMUSG00000027002_ENSMUST00000028386|mouse|control|control (ssRNA)
RNA: GGGAGUUCUACAGUCCGACGAUCCACAGCAGAUUCCAGGUUUUUGUCAAUAAGGUAGGAGGGUUUAGCCUUGGGGUCGCCACAUGCCUUCUUGAUGUUGUAGAGGCGCGUGAGCAUGCCGACGCCCCGGUCGUUGAGGAUGGUCAACAGAGGAUUGAGCAUCA
B3: chr7:149838072:149838073:-_ENSMUSG00000048583_ENSMUST00000000033|mus_mus|motif|central (ssRNA)
RNA: GGGAGUUCUACAGUCCGACGAUCGAUCACUGCUCCCGUUAUGUAGGGAAUGGGUACAAUUGAUUAUGAGCGCAUAAAAAGCGGAGGAGGGAUUAAAAAAAAAAGGAAAAAACCGGCCCCAGAAAUAAAAAGAGGGGAAUAGAUCAACAGAGGAUUGAGCAUCA
B4: chr7:149838072:149838073:-_ENSMUSG00000048583_ENSMUST00000000033|mus_mus|FALSE|FALSE (ssRNA)
RNA: B3 RNA with G82U, G83A
B5: chr2:25961539:25961540:-_ENSG00000143970_ENST00000336112|hu_mus|FALSE|FALSE (ssRNA)
RNA: GGGAGUUCUACAGUCCGACGAUCGAGUAAUGGAAAGCCUGCUCAUAACAAACCAUUUAACCCAAGAGCUCAUGAAACUUUAAGAGGAGGAAAGCAGCAUAGAGCAAUCAGAAUGGUAACUGAAGGGACCGUUCUAUGUAGGACCAACAGAGGAUUGAGCAUCA
B6: chr7:75932113:75932114:+_ENSG00000106211_ENST00000248553|hu_hu|hu_hu_hu_mus_False|8_88 (ssRNA)
RNA: GGGAGUUCUACAGUCCGACGAUCCUGCGACCACUCAUCGGGCAACCGGGGCAGCCCGAAAGCUUGAUCGAAGAGGCGGCUGUGUGCAGGGUACCAGUCCCGGAAUGGUUCCCAGCUCGGGCUCCGCAGCGAGAAGGAGGGCACCAACAGAGGAUUGAGCAUCA
B7: chr3:94910677:94910678:-_ENSMUSG00000028126_ENSMUST00000107236|mus_mus|motif|central (ssRNA)
RNA: GGGAGUUCUACAGUCCGACGAUCACUUGAGCCGGGCCCCGGGAGUCCCGCGUCUCGGAUAGAACAAACCUAAAGGAAAACCGGGGCACCUGAGGUGCCCCCAAAAGCGAAUGCCCCCCCUCCCUCACCUCCCCAGCCACUGCCCAACAGAGGAUUGAGCAUCA
B8: chr2:47388980:47388981:-_ENSG00000143933_ENST00000272298|hu_mus|hu_hu_hu_mus_True|8_68 (ssRNA)
RNA: GGGAGUUCUACAGUCCGACGAUCUUCAUCUGUUAACUUCUCGCCAAGGUUUGUCAUCACAUGGCGAAGUUCUGCAGCACUAAUAUAGCCAUUGCCAUCCUUAUCAAACACACGGAAUGCUUCUCUAAUUUCUUCUUCACUGUCCAACAGAGGAUUGAGCAUCA
B9: 160109231_160113639_413_CDS_ENSG00000112096_ENST00000546260|human|control|control (ssRNA)
RNA: GGGAGUUCUACAGUCCGACGAUCAACUUCAGUGCAGGCUGAAGAGCUAUCUGGGCUGUAACAUCUCCUGGAAAACUCGGAACCGGUACAAAUACGAAGCGAGUUCUCCUCCACGGAGAGGCCCGUCCGUAUGGGGCCUGGCUCCAACAGAGGAUUGAGCAUCA
B10: chr4:144460044:144460045:+_ENSG00000153147_ENST00000283131|hu_mus|hu_hu_hu_mus_False|28_78 (ssRNA)
RNA: GGGAGUUCUACAGUCCGACGAUCACGGUCCAUAGCCUGAAGAUCAACUUGCGGAUUCCAAUCAGAAUCAUAUAAAAUGACUACAUCAGCAGUUGCAAGAUUGAUGCCAAGACCACCAGCACGUGUGCUUAGCAUAAAUACAAACAACAGAGGAUUGAGCAUCA
B11: chr6:41756983:41756984:+_ENSG00000214736_ENST00000398881|hu_mus|FALSE|FALSE (ssRNA)
RNA: GGGAGUUCUACAGUCCGACGAUCAUCAAUGUCACUCAAGUUCCUGGCCAGCCAGACUCCCGCAGCAAAGAGUCCCAAAUUGAGGAUCAAGUUCCUCCGGAAGUCGUUUCGAUCGGUGGCGAAGCGGAAGACACCGCGGAGCCACAACAGAGGAUUGAGCAUCA
B12: 40918001_40923414_123_3pUTR_ENSMUSG00000028423_ENSMUST00000098143|mouse|control|control (ssRNA)
RNA: GGGAGUUCUACAGUCCGACGAUCAGCAGCAUCUGUAUUGAAUUUAAAAGUGCCUGAGACCGGAGGCGCCUCCGCCAUCCCGUGCCGCAGCACCUCAAGCGAGCCCCGCCACCGAGCGAAGGCUGUCACCUGGUCACGUGUCCCCAACAGAGGAUUGAGCAUCA
B13: chr7:140404665:140404666:+_ENSG00000090266_ENST00000247866|hu_hu|hu_hu_hu_mus_False|1_28 (ssRNA)
RNA: GGGAGUUCUACAGUCCGACGAUCUGCUCCUACUCGUCCAGAGAGUUUACAGUGUCAGUCCUCGUCAUCAGGAGGGAUUCCCAGUUCUUCAUCUGUCCACUGUGAAGGAUCAGGAUAUGAAAAGUGACCCAGCACAGCUUCUGACAACAGAGGAUUGAGCAUCA
B14: chr13:9170561:9170562:+_ENSMUSG00000033499_ENSMUST00000091829|mus_mus|motif|central (ssRNA)
RNA: GGGAGUUCUACAGUCCGACGAUCCCAUCAGCCCCCAUCCAUCUGCUGGACACCCUACCAAUGCGCACUUGUAGACCAACGGUUAAAAAAAAAAAAAAAGGAAGUAGCAGAGUUCCCUUAAUUUAGAAAAACUCAUUAUAGCUUCAACAGAGGAUUGAGCAUCA
B15: 48821072_48822033_622_CDS_ENSG00000108848_ENST00000240304|human|control|control (ssRNA)
RNA: GGGAGUUCUACAGUCCGACGAUCUGCAGCAAAGCUUUCAAUUGUCGACGUUGUGGACCUUAGCAGUUCUCUCUCUUCUUUUAAUUGCUCAACUAAUUUCAUCAUCCCCUGGGCUUCUUCUACUUUUCCUUCAGACCCUAAUUCCAACAGAGGAUUGAGCAUCA
B16: chr7:108137184:108137185:-_ENSG00000135241_ENST00000257694|hu_mus|motif|central (ssRNA)
RNA: GGGAGUUCUACAGUCCGACGAUCUCGAUAGAGUUCCUCACAUUCAUCCAGCGGCAUGUGAAACAAUCCCAGCAUAAAUGCGGAUAUGGCCCCUGUGCUUACUCCACAGAUGUAAUCAAAAAGCUGAUGAAUCGGCUUCUGAGUCAACAGAGGAUUGAGCAUCA
B17: chr13:9170561:9170562:+_ENSMUSG00000033499_ENSMUST00000091829|mus_hu|FALSE|FALSE (ssRNA)
RNA: GGGAGUUCUACAGUCCGACGAUCCACUGGCCCUCAUUCAUCUGCGGGGACGUUCUAGAGAUAUGCACUUACAGACCAGUUACUUAAAAAAAAAAAAAAAAAGCAGAGUUCCCUUAAUUUAGAAAAACUCACUAUAUAUAGCUUCAACAGAGGAUUGAGCAUCA
B18: chr2:43450610:43450611:-_ENSG00000152518_ENST00000282388|hu_mus|FALSE|FALSE (ssRNA)
RNA: GGGAGUUCUACAGUCCGACGAUCGUUAAAUAGUUUUUCAUAUUGAGUUGUGGUGCAGUGGUGCGGAUCAACUCAGAACAACUAAAAAUGAAGCACUUAUUUCCCAACAACUAUGAACUGAGCUCUGCCCAUAGCUUCCAGAGACAACAGAGGAUUGAGCAUCA
B19: chr1:32384726:32384727:-_ENSG00000184007_ENST00000602725|perfect_dup|FALSE|FALSE (ssRNA)
RNA: GGGAGUUCUACAGUCCGACGAUCAGGAGGAAAUCAAUAAAUCUUGAAAUGUUCCGCAGCAGAAAACAUUAAAAAGACCACUAAAAUGCCUAUUAUUGAUCACUAUUUUCUCUAUUCAACUUGCUUGUUCCUUAGGAAGCUUCUCAACAGAGGAUUGAGCAUCA
B20: chr13:9170561:9170562:+_ENSMUSG00000033499_ENSMUST00000091829|mus_mus|FALSE|FALSE (ssRNA)
RNA: B14 RNA with G80U, G81A
B21: chr18:67805652:67805653:+_ENSMUSG00000024537_ENSMUST00000025418|mus_hu|FALSE|FALSE (ssRNA)
RNA: GGGAGUUCUACAGUCCGACGAUCAUACUUAAUAAAAAUGGAUCUUAACUGUAGAGCCACCAGCUUUCUUGAAGGCAAUGAAUACACUUCAGCAUUUAUGCUAAGUUCUGUUGAAUUUCCUUCUGUGGUCGCAUAUGGAUUGUUCAACAGAGGAUUGAGCAUCA
B22: 30503004_30509812_319_CDS_ENSG00000126858_ENST00000394692|human|control|control (ssRNA)
RNA: GGGAGUUCUACAGUCCGACGAUCCAGAUCAGAUUUGUUCCCAACCAAUAUUAAAGGCAGCCUGCUGUCUUUGUCUGUUCUUUCAUUUAUGAGAGGAAUCCAUCGACUUGUUACCUUAUCAAUAGAAUGCUUGUUGUUAACGGCCAACAGAGGAUUGAGCAUCA

Changes are numbered by the printed parent chain. Over roughly 24,000 sequences, “enrichment r” has its median near 0.99; the highest 2% begin near 3.7. The entries come from a sample that favours the highest values as a whole.

The assay addresses T1, UNK ZnF1-3. Briefly: nsRBNS (natural sequence RNA bind-n-seq); RBNS binding buffer (assumed for nsRBNS): 25 mM Tris pH 7.5, 150 mM KCl, 3 mM MgCl2, 0.01% Triton X-100, 500 ug/ml BSA, 20 U/ml SUPERase-In, 4 C; UNK is unkempt and MSI1 is Musashi-1; names of the RNAs are library labels; protein concentration not given here; high values mean tight binding.
The molecule B1 yielded a binding signal of 0.647 enrichment R. Next, B2: 0.855 enrichment R. Consider B3, for which the binding signal worked out at 9.4 enrichment R. Molecule B4 registered a binding signal of 11 enrichment R.

B5 had a binding signal of 3.45 enrichment R. The value for B6 was 1.63 enrichment R; that for B7 was 2 enrichment R.

Turning to B8, the binding signal came to 0.795 enrichment R. The value for B9 was 0.808 enrichment R; that for B10 was 1.2 enrichment R; that for B11 was 1.55 enrichment R.

As for B12, the binding signal turned out to be 1.06 enrichment R. The molecule B13 showed a binding signal of 1.15 enrichment R.

Take B14: the binding signal is 4.58 enrichment R. Next, B15: 0.686 enrichment R; B16: 1.13 enrichment R; B17: 6.5 enrichment R.

Regarding B18, the binding signal was 1.32 enrichment R. The value for B19 was 0.842 enrichment R; that for B20 was 5.05 enrichment R.

The molecule B21 showed a binding signal of 1.04 enrichment R.

The molecule B22 yielded a binding signal of 0.92 enrichment R.
